# Reference: PubChem BioAssay (NCI)
# About 83,000 compounds went through this panel and 20% of them were active in at least one assay; those are over-represented in the sample as a whole.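 Results are percent growth after 48 hours of single-concentration exposure. 100 means growth as in untreated cells, lower positive values show inhibition; negative values down to -100 show cell death.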 Unmarked numbers belong to inactive results. Active and inactive are the calls of the source. The calls were made as follows: active = growth percent below 10; inactive = the rest.
# System: DU-145 prostate
# Test: NCI-60 one-dose screen, 48 h (100 = growth as untreated, 0 = no growth, -100 = all killed)
# Conditions: 10 µM
row,SMILES,growth
1,O=C(Nc1ccc(I)cc1F)c1cc(-c2ccc(F)cc2F)ccc1O,21.5%
2,COc1cccc(/C=C2\N=C(C)N(CCc3ccc(S(N)(=O)=O)cc3)C2=O)c1,112%
3,CC1=C2C(=C[C@@](C)(COCOCCCl)[C@@H]2O)C(=O)[C@](C)(O)C12CC2,-11.1% (active)
4,Nc1n[nH]c2cccc(C#Cc3cccc(NC(=O)Nc4cc(C(F)(F)F)cc(C(F)(F)F)c4)c3)c12,7.02% (active)
5,O=C(N=Nc1c(O)[nH]c2ccc(Br)cc12)c1ccc2nc(-c3ccccc3)[nH]c2c1,-60.5% (active)
6,COc1cccc(-c2ccc(/C=N/NC(=O)c3[nH]c4ccc(Br)cc4c3-c3ccccc3)o2)c1,25.9%
7,COc1cc2c(cc1OC)CN(CCCCOc1cc(O)c3c(=O)cc(-c4ccccc4)oc3c1)CC2,80.3%
8,COc1ccc(CCN2C(=O)/C(=C/c3csc(C#N)n3)SC2=S)cc1,0.405% (active)
9,N#Cc1c(NC(=O)c2ccc(C(O)(C(F)(F)F)C(F)(F)F)cc2)sc2c1CCC(=O)C2,15.5%
10,Cn1cc(-c2cc(N)n3nc(-c4c[nH]c5ccc(Br)cc45)cc3n2)c2cc(Br)cnc21,-75.6% (active)
11,COc1ccccc1[C@H]1C(C(=O)c2ccc(Cl)cc2)C2(N[C@@H]1c1ccccc1)C(=O)Nc1ccccc12 (some centres not stated),3.98% (active)
12,CC(=O)Nc1ccc(-c2cn(-c3cccc(C(=O)Nc4cc(C(F)(F)F)cc(C(F)(F)F)c4)c3)nn2)cn1,-47.5% (active)
13,CCCCCCCCCCCCCCCCCCCC(=O)NCCc1c[nH]c2ccc(OC(=O)CCCC(=O)OCCOOCCOOCCOOCCOOCCOOCCOOCCOOCCOOCCOOCCOOCCOOCCOC)cc12,39.8%
14,O=C1Nc2ccc(Cl)cc2/C1=C/c1cccc(OCc2ccccn2)c1,6.01% (active)
15,CN1CCN(Cc2ccc(C(=O)Nc3cccc(Nc4ccc5cc(O)ccc5n4)c3)cc2C(F)(F)F)CC1,-16.1% (active)
16,O=C(O)CCCCCCCCCCN1C(=O)/C(=C/c2cnc(-c3ccc(Cl)cc3)s2)SC1=S,13.2%
17,COc1ccc(NC(=O)Nc2ccc(OCC(=O)N=Nc3c(O)[nH]c4ccc([N+](=O)[O-])cc34)cc2)cc1,91%
18,C/C(=C\CC/C=C(\C)CC/C=C(\C)CC[C@@H](O)C(C)(C)O)CC/C=C(\C)CC[C@@H](O)C(C)(C)O,63.7%
19,CCOC(=O)C1NN(c2ccc(S(N)(=O)=O)cc2)c2nc3nc(-c4cccs4)cc(-c4cccs4)c3c(=O)n21 (configuration not stated),91.6%

row,SMILES,growth
1,CN(CCF)c1ccc(/C=C/C(=O)c2ccc(N)cc2O)cc1,69.6%
2,C=C1CCC2C3(C)COC(c4c(F)cccc4F)OC3CCC2(C)C1CC(O)C1=CCOC1=O (configuration not stated),68.1%
3,O=C(Nc1cccc(-c2cn(-c3ccc4oc(=O)ccc4c3)nn2)c1)Nc1cc(C(F)(F)F)cc(C(F)(F)F)c1,30.2%
4,CN1CCCN(Cc2ccc(C(=O)Nc3cccc(Nc4ccc5cc(O)ccc5n4)c3)cc2C(F)(F)F)CC1,73.7%
5,N#Cc1c(NC(=O)c2ccc(C(F)(F)F)cc2C(F)(F)F)sc2c1CCC(=O)C2,23.9%
6,O=C(c1ccc(O)cc1)C1[C@H](c2ccccc2Br)[C@@H](c2ccccc2)NC12C(=O)Nc1ccc(Br)cc12 (some centres not stated),70.2%
7,COc1ccc(N2N=C(c3ccc4c(c3)OCCO4)CC2c2cccc(NC(=O)CCCNS(=O)(=O)c3ccc(F)cc3)c2)cc1 (configuration not stated),91.5%
8,C=C1CCC2C3(C)COC(c4ccccc4F)OC3CCC2(C)C1C/C=C1/C(=O)OCC1O (configuration not stated),-27.8% (active)
9,O=C(Nc1nc2ccc([N+](=O)[O-])cc2s1)Nc1ccccc1I,17.9%
10,COc1ccc(-c2ccc(/C=N/NC(=O)c3[nH]c4ccc(Br)cc4c3-c3ccccc3)s2)cc1,104%
11,Brc1ccc(/C=N/Nc2ncnc3sc4c(c23)CCN(Cc2ccccc2)C4)cc1,47.2%
12,CC(=O)Nc1ccc(-n2cnc3cc(-c4ccc(O)cc4)ccc32)cc1C,60.8%
13,O=C(c1ccc(O)cc1)C1[C@H](c2ccc(Br)cc2)[C@@H](c2ccccc2)NC12C(=O)Nc1ccccc12 (some centres not stated),49.1%
14,Nc1nnc(-c2c[nH]c3ccc(F)cc23)c(-c2c[nH]c3ncccc23)n1,82%
15,CN1CCN(c2ccc(C(=O)/C=C/c3ccc(C#N)cc3)cc2)CC1,82.1%
16,Cc1ccc(CSc2nc(-c3ccc(F)cc3)c(C#N)c(=O)[nH]2)cc1,101%
17,CCCCCCCCCCCCCCCCCCCC(=O)NCCc1c[nH]c2ccc(OC(=O)NOCCOCCOCCOCCOCCOCCOCCOCCOCCOCCOCCOCCOCCOCCOCCOCCOCCOCCOCCOCCOCCOCCOC)cc12,21.4%
18,Cc1ccc(/C(N)=N/c2sc(-c3ccccc3)nc2-c2ccccc2)cc1,89%
